Inconclusive results are not listed. The source made the active and inactive calls. The calls were made as follows: active = hit-call score of the fitted dose curve at least 0.9, where 1 is the maximum; inconclusive = response in the unintended direction; inactive = score below 0.9.
Key:
[1] = ATG_XTT_Cytotoxicity: Cytotoxicity Assessment in the Attagene TRANS-FACTORIAL HepG2 Assay (AID 2283584);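 as to AC50: cells exposed to compound for 24 h before reading; active means loss of viability signal versus DMSO baseline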
Method in brief: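 Cells: human HepG2, transiently transfected with MRTU reporter constructs. Exposure 24 h. Readout: XTT, cell number. Baseline/neg ctrl DMSO; loss-of-signal scored.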

[2] = TOX21_p53_BLA_p2_viability: Viability Assessment in the Tox21 HCT-116 p53 Agonism Beta-lactamase Assay, Phase 2 (AID 2283591);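 also: compound exposure lasted 16 h at 37 °C; actives lower the ATP signal meaning cytotoxicity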
Method in brief: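 HCT116 p53-bla cells, 4000/well, dosed after 5 h plating (217-fold dilution of DMSO stocks) and incubated 16 h at 37C. Viability taken as cellular ATP by CellTiter-Glo luminescence after 30 min RT; signal loss marks cytotoxicity.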

[3] = molecular target: Cellular tumor antigen p53 (Homo sapiens) (UniProt P04637); experiment: TOX21_p53_BLA_p2_ratio: Tox21 HCT-116 p53 Agonism Beta-lactamase Assay, Ratio, Phase 2 (AID 2283592)
Chain of Cellular tumor antigen p53 (Homo sapiens) (P04637 whole entry, looked up): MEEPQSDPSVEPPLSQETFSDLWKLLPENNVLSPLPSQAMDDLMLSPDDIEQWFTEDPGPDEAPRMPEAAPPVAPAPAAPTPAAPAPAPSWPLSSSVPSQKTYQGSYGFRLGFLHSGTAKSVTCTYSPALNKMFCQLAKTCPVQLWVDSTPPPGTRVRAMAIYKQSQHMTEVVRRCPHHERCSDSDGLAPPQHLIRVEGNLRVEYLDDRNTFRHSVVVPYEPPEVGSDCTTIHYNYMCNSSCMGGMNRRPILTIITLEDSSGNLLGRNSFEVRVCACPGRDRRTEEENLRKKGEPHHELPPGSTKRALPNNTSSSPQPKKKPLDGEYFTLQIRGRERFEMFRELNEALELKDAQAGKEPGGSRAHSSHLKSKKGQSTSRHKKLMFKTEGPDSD
Method in brief: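 HCT116 p53-bla; 4000 cells/well; 5 h pre-incubation; cpd in DMSO, 217-fold dilution; 16 h 37C/5% CO2; CCF4-AM 2 h RT; Ex 405, Em 460/530 ratio; DMSO = baseline; positive fitting direction.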

[4] = TOX21_p53_BLA_p3_viability: Viability Assessment in the Tox21 HCT-116 p53 Agonism Beta-lactamase Assay, Phase 3 (AID 2283593);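 also: cells exposed to compound for 16 h before reading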
Method in brief: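 HCT116 cells, 4000/well, dosed 5 h after plating by pin transfer (217-fold dilution from DMSO stock) and incubated 16 h at 37C, 5% CO2. Viability read as ATP luminescence with CellTiter-Glo after 30 min at room temperature.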

[5] = molecular target: Cellular tumor antigen p53 (Homo sapiens) (UniProt P04637); experiment: TOX21_p53_BLA_p3_ratio: Tox21 HCT-116 p53 Agonism Beta-lactamase Assay, Ratio, Phase 3 (AID 2283596)
Method in brief: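 HCT116 p53-bla cells (4000/well) given compound in DMSO (217-fold dilution) after 5 h, incubated 16 h at 37C. CCF4-AM substrate 2 h at room temperature; 460/530 nm emission ratio, gain fitted against DMSO.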

[6] = TOX21_p53_BLA_p4_viability: Viability Assessment in the Tox21 HCT-116 p53 Agonism Beta-lactamase Assay, Phase 4 (AID 2283597);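 also: hits lower the luminescence signal meaning cytotoxicity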
Method in brief: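 Cells plated, 5 h pre-incubation; DMSO compounds pinned (217-fold dilution); 16 h, 37C/5% CO2; CCF4-AM 2 h RT; CellTiter-Glo 30 min RT; luminescence read.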

[7] = molecular target: Cellular tumor antigen p53 (Homo sapiens) (UniProt P04637); experiment: TOX21_p53_BLA_p5_ratio: Tox21 HCT-116 p53 Agonism Beta-lactamase Assay, Ratio, Phase 5 (AID 2283599)
Method in brief: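 HCT-116 p53-bla cells (4000/well) plated 5 h, dosed with compound (217-fold DMSO dilution) for 16 h at 37 C; CCF4-AM substrate 2 h at room temperature. Activity is the 460/530 nm emission ratio (405 nm excitation), fitted in gain-of-signal direction versus DMSO.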

[8] = TOX21_p53_BLA_p5_viability: Viability Assessment in the Tox21 HCT-116 p53 Agonism Beta-lactamase Assay, Phase 5 (AID 2283600)
Method in brief: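 4000 cells/well; 5 h pre-incubation; DMSO compounds pin-transferred, 217-fold dilution; 16 h, 37C/5% CO2; CCF4-AM 2 h RT; CellTiter-Glo 30 min RT; luminescence.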

[9] = molecular target: Cellular tumor antigen p53 (Homo sapiens) (UniProt P04637); experiment: TOX21_p53_BLA_p4_ratio: Tox21 HCT-116 p53 Agonism Beta-lactamase Assay, Ratio, Phase 4 (AID 2283601)
Method in brief: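 HCT-116 p53 beta-lactamase reporter cells (4000/well) preincubated 5 h, then compound (217-fold dilution of DMSO stock) for 16 h at 37C. CCF4-AM substrate added 2 h at room temperature; 460/530 nm emission ratio fitted upward versus DMSO.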

SMILES	outcome [1]	outcome [2]	outcome [3]	outcome [4]	outcome [5]	outcome [6]	outcome [7]	outcome [8]	outcome [9]	AC50 [1]	AC50 [2]	AC50 [3]	AC50 [6]	AC50 [7]	AC50 [8]	AC50 [9]
CC(=O)[C@H]1CC[C@H]2[C@@H]3CC=C4C[C@@H](O)CC[C@]4(C)[C@H]3CC[C@]12C	inactive	inactive	inactive	inactive	inactive	inactive	inactive	inactive	inactive							
CC(=O)C(=O)O	inactive	inactive	inactive	inactive	inactive	inactive	inactive	inactive	inactive							
O=C(O)c1cccc([N+](=O)[O-])c1	inactive	inactive	inactive	inactive	inactive	inactive	inactive	inactive	inactive							
O=C(Oc1ccccc1)c1ccc(O)cc1	inactive	inactive	inactive	inactive	inactive		inactive	inactive	inactive							
COC(=O)Cc1cccc2ccccc12	inactive	inactive	inactive	inactive	inactive	inactive	inactive	inactive	inactive							
CNC[C@H](O)c1cccc(O)c1	inactive	inactive	inactive	inactive	inactive	inactive	inactive	inactive	inactive							
CC(C)C(C)(C)C(C)(C)C(C)(C)S	inactive	inactive	inactive	inactive	inactive		inactive	inactive	inactive							
O=C(O)c1snc(Cl)c1Cl	inactive	inactive	inactive	inactive	inactive	inactive	inactive	inactive	inactive							
COc1ccc(Nc2ccccc2)c(C)c1	inactive	inactive	inactive	inactive	inactive		inactive	inactive	inactive							
CNC(=O)Oc1ccc2c(c1)[C@]1(C)CCN(C)[C@@H]1N2C	inactive	inactive	inactive	inactive	inactive	inactive	inactive	inactive	inactive							
Nc1cccc(S(=O)(=O)c2cccc(N)c2)c1	inactive	inactive	inactive	inactive	inactive	inactive	inactive	inactive	inactive							
O=C(O)c1ccc(C(=O)O)cc1	inactive	inactive	inactive	inactive	inactive	inactive	inactive	inactive	inactive							
CC(C)(C)C(=O)c1ccccc1	inactive	inactive	inactive	inactive	inactive		inactive	inactive	inactive							
CC(C)(C#N)c1cc(Cn2cncn2)cc(C(C)(C)C#N)c1	inactive	inactive	inactive	inactive	inactive	inactive	inactive	inactive	inactive							
CCCCCCCCCCCCCOS(=O)(=O)O				inactive	inactive					148 µM (active)	82.4 µM (active)	85.6 µM (active)	70.8 µM (active)	85.4 µM (active)	66.6 µM (active)	83.6 µM (active)
CCCCCCCCCCN	inactive	inactive	inactive	inactive	inactive		inactive	inactive	inactive							
CCCCCCCCCCCCCCCC(=O)O	inactive	inactive	inactive	inactive	inactive		inactive	inactive	inactive							
CC(=O)Nc1ccc(C)cc1C	inactive	inactive	inactive	inactive	inactive		inactive		inactive							
O=C(O)c1cccc(C(F)(F)F)c1	inactive	inactive	inactive	inactive	inactive	inactive	inactive	inactive	inactive							
CC(C)C1CCC(O)CC1 (stereo not given)	inactive	inactive	inactive	inactive		inactive		inactive	inactive							

— PubChem BioAssay (EPA / NIEHS)
